The text below walks through data of PubChem BioAssay AID504847 (National Center for Advancing Translational Sciences (NCATS), 2011).

Screen size: about 400,000 compounds; about 3,700 (0.93%) were called active. Roughly 3% stayed inconclusive and do not appear here. The list comes from a sample in which actives are over-represented; it also holds similar structures and randomly drawn compounds. A number with no mark means an inactive call. Calls come from the whole dose curve; as a rule, active = well fitted inhibition curve with a large enough effect; inconclusive = small, poorly fitted or top-dose-only effect, or another doubt; inactive = no such curve, though single readings can be large or run the other way.
% is set by controls: 0 for no effect and ±100 for the full control effect; potency is the fitted concentration of half-maximal effect.

Sequence of Vitamin D3 receptor (Homo sapiens) (P11473 whole entry, looked up): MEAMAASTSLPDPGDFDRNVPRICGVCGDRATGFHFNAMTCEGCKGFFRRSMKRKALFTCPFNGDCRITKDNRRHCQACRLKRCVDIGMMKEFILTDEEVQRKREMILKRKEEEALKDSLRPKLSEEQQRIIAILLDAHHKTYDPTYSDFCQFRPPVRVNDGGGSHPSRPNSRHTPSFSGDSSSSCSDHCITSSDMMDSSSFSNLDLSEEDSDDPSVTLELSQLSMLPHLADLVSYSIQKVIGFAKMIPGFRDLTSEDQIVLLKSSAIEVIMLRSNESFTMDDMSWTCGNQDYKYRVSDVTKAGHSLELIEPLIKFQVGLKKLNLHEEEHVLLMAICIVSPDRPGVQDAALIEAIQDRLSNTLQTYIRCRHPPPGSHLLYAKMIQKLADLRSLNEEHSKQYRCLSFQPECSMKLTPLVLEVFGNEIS

The assay concerns the target Vitamin D3 receptor (Homo sapiens) (UniProt P11473). Description: Inhibitors of the vitamin D receptor (VDR): qHTS. The conditions noted are these: VDR-SRC2-3 peptide fluorescence polarization, 2 h; max response, negative = inhibition: active compounds read low. The source says:
The vitamin D receptor (VDR) is a ligand-activated transcription factor and is partially responsible for the regulation of the endocrine system. This includes the transcriptional regulation of genes involved in the production of the parathyroid hormone (PTH) and the regulation of the blood calcium level. High levels of PHT can cause hypercalcemia in the case of primary and tertiary hyperparathyroidism. The VDR-mediated gene regulation, activated by its ligand 1,25-dihydroxyvitamin D3 (1,25-(OH)2D3), is governed by the recruitment of coactivators. Our hypothesis is that small molecules, with the ability to inhibit the interaction between VDR and certain coactivators, are able to selectively modulate VDR-mediated transcription. Our long term objective is the application these VDR-coactivator inhibitors to study the role of VDR-coactivator binding for specific VDR regulated genes. Ultimately, these molecules can be developed into new treatments for hypercalcemic hyperparathyroidism. No small molecule or non-peptide inhibitors are known for the VDR-coactivator interaction.
In a collaboration between the University of Wisconsin, Milwaukee and the NIH Chemical Genomics Center (NCGC) a HTS-compatible enzymatic assay was developed. The assay uses fluorescence polarization as its read-out to measure the inhibition between VDR and coregulator peptide SRC2-3 exerted by small molecules. This assay was used to screen the NIH Molecular Libraries Small Molecule Repository (MLSMR).
NIH Chemical Genomics Center [NCGC]
NIH Molecular Libraries Probe Centers Network [MLPCN]
Assay Submitter (PI): Alexander Arnold, University of Wilwaukee
Both solutions are kept at 4 deg C and protected from light and dispensed using a Kalypsys dispenser. Then 23nl of compounds and controls are added with Kalypsys pintool. […] Plate is centrifuged at 1000 RPM for 15 seconds to remove any residual bubbles. The plate is then incubate at ambient room temperature for 2 hours.
(In general: In qHTS, concentration-response curves come from the screen itself.)
As to `COc1ccc(Cn2c(=O)n(-c3ccccc3C)c(=O)c3c4c(sc32)CN(C(C)=O)CC4)cc1`, the max response, negative = inhibition is 7.19%.

In the case of `COc1ccc(S(=O)(=O)Nc2cccc3cccnc23)c(N)c1`, the max response, negative = inhibition is -18.8%. For the compound `Clc1cccc(-c2nc3nc4ccccc4nc3n2Cc2ccco2)c1`, the max response, negative = inhibition is 4.83%. `Cc1ccc(-c2nnc3c4ccccc4c(C)nn23)cc1NC(=O)c1cccc(Br)c1`: the max response, negative = inhibition was -6.72%. Same read-out and setting: as for `COc1ccc(CC(=O)NCC(=O)N/N=C/c2cc(Br)ccc2OC)cc1`, the figure is 13.7%.

For `COc1cc(/C=C2/C(=O)NN(c3cccc(Cl)c3)C2=O)cc(Br)c1O`, the Potency is 22.4 µM (active). As for `COc1ccc(Cl)cc1NC(=O)CSc1nc(-c2cccs2)cc(C(F)(F)F)n1`, the max response, negative = inhibition is -17%. Still for that read-out and setting: as for `CC(C)(C)C(=O)CSc1nc2ccccc2o1`, the figure is -1.66%. Regarding `O=[N+]([O-])/C=C/c1ccc2c(ccn2Cc2ccccc2)c1`, the Potency is 6.31 µM (active).

For the compound `COc1ccc(Cl)cc1NC(=O)C(C)Sc1nc2c(c(=O)[nH]1)CCCC2` (stereo unspecified), the max response, negative = inhibition is 5.96%. Still for that read-out and setting: as for `O=C(C1CC(=O)N(C2CCCCC2)C1)N1CCN(c2ccccc2)CC1` (stereo unspecified), the figure is -11.8%. Take `Cc1ccc2nc(-c3ccc(C)c(NC(=O)Cc4ccccc4)c3)oc2c1`: the max response, negative = inhibition is -21.8%. Regarding `Cc1ccc(/C=N/NC(=O)CSc2nc3ccccc3o2)cc1`, the Potency is 79.4 µM (active). As to `COc1ccc(-c2nc3sc(CCNS(=O)(=O)c4ccc(F)c(C)c4)c(C)n3n2)cc1`, the max response, negative = inhibition is 16%. `CC(=O)N(c1ccc2oc(=O)sc2c1)S(=O)(=O)c1ccc(C)cc1`: the Potency was 70.8 µM (active).

On to `Cc1ccc(NC(=O)CN2CCC(C(N)=O)CC2)cc1[N+](=O)[O-]`, for which the max response, negative = inhibition is -4.1%. Consider `Nc1ccc2nc3c(=O)[nH]c(=S)[nH]c3nc2c1`, for which the Potency was 79.4 µM (active). `CC(Sc1nnnn1C)C(=O)NC(=O)NC1CCCCC1` (stereo unspecified): the max response, negative = inhibition was 15%. For the compound `O=C(NC1CC(=O)N(c2ccc(F)cc2)C1)C1CCCCC1` (stereo unspecified), the max response, negative = inhibition is -2.82%. With `CCCCNC(=O)c1ccc2c(c1)NC(=O)C(C(C)C)N2` (stereo unspecified), the max response, negative = inhibition is -3.65%.

`COc1cc(/C=C2\SC(=O)NC2=O)ccc1OCc1ccc(Cl)nc1`: the max response, negative = inhibition was 3.39%. For the compound `O=c1ccc2c(-c3ccccc3S(=O)(=O)O)c3ccc(O)c(O)c3oc-2c1O`, the Potency was 35.5 µM (active).

With `CC(=O)N1c2ccc(S(=O)(=O)N3CCCCCC3)cc2CC1C(=O)NCc1ccccc1C` (stereo unspecified), the max response, negative = inhibition was 5.71%. Still for that read-out and setting: as for `COc1ccc(NC(=O)C(=O)NCc2ccco2)cc1`, the figure is -7.31%; as for `Cc1ccc(S(=O)(=O)N2CCOCC2)cc1C(=O)Nc1ccccc1N1CCCC1`, -16.8%; as for `Cc1ccc(C(=O)Nc2ccc3[nH]c(=O)c(=O)[nH]c3c2)cc1`, -3.19%. Still for that read-out and setting: as for `CCCCCCCCCc1ccc(OCCOCCOCCOCCOCCOCCOCCOCCOCCO)cc1`, the figure is 1.96%. On to `COc1ccccc1CNc1nccn(-c2ccc(F)cc2)c1=O`, for which the max response, negative = inhibition was 6.76%. On the same count and under the same terms, as for `O=[N+]([O-])c1ccc(S(=O)(=O)N2CCN(c3nc(-c4ccccc4)nc4ccccc34)CC2)cc1`, the figure is -8.98%; as for `CCC1CCCCN1Cc1c(O)ccc2c(=O)c(Oc3ccccc3Cl)c(C(F)(F)F)oc12` (stereo unspecified), -11.4%. On to `CCCCS(=O)(=O)c1oc(-c2cccs2)nc1S(=O)(=O)c1ccccc1`, for which the Potency is 10 µM (active).

With `COc1ccc(C(=O)CSc2c(C(C)C)cnc3c2c(=O)n(C)c(=O)n3C)cc1`, the max response, negative = inhibition was -4.32%. `CCc1ccc(OCCCn2c(CCCNC(=O)C3CCCCC3)nc3ccccc32)cc1`: the max response, negative = inhibition was -1.15%. Same read-out and setting: next, `CCCCC/C=C\C[C@H](O)/C=C/C=C/C=C/[C@@H](O)CCCC(=O)O`: 7.71%; `COc1cccc(N2CCN(S(=O)(=O)c3ccc4c(c3)CCCN4C(C)=O)CC2)c1`: 4.58%. For `CCOc1ccc(C(=O)CCN2CCOCC2)cc1`, the Potency is 50.1 µM (active). Consider `CCOc1ccc(NC(=O)c2ncoc2-c2ccco2)cc1`, for which the max response, negative = inhibition is 3.68%. On the same count and under the same terms, next, `CN1[C@H]2CC(OC(=O)[C@@H](CO)c3ccccc3)C[C@H]1[C@H]1O[C@H]12` (stereo partly specified): 7.07%; `CCOc1ccc(NC(=O)CN(Cc2ccccc2)S(=O)(=O)c2ccc(Cl)cc2)cc1`: 3.79%. The same measure, in the same setting: as for `CCOc1cc(C(=O)Nc2nnc3n2CCS3)cc(OCC)c1OCC`, the figure is -8%; as for `CN(c1ccccc1)S(=O)(=O)c1cc(C(=O)Nc2nc3ccccc3[nH]2)ccc1Cl`, 22.7%. As for `COc1ccc(CCNC(=O)CCCCn2c(=O)c3ccccc3n(Cc3ccccc3)c2=O)cc1OC`, the max response, negative = inhibition was -5.56%. With `Cc1ccc(-n2nc(-c3ccco3)cc2C(=O)NCc2cccnc2)cc1`, the Potency was 70.8 µM (active). Still for that read-out and setting: as for `O=C(c1csnn1)N1CCC[C@@]2(CCN(c3cccc(-c4ccccc4)c3)C2)C1`, the figure is 44.7 µM (active). For `CCOC(=O)N1CCc2c(sc(NCc3cccc(F)c3)c2C(=O)Nc2ccccc2OCC)C1`, the max response, negative = inhibition is -13.2%. Same read-out and setting: as for `CC(=O)c1c(C)oc2ccc(NS(=O)(=O)c3ccc(C(=O)O)cc3)cc12`, the figure is 11.8%.
